Assay results from PubChem BioAssay AID1159580 (chemical genetic matrix, 2015).
Several values for one entry are separate records, joined by “and”; a condition that tells them apart may be missing. Equal entries are not always repeated. Out of some 5,500 compounds screened, about 2,000 (36%) were called active. Inconclusive results (about 18%) are left out. No stated cut-off is given here; in the data, active means normalized growth mostly below about 0.91 (no sharp cut-off); inconclusive means no clear call, values can overlap the other calls; inactive means mostly above about 0.92. Some of the results follow.

Test: chemical genetic growth profiling, strain panel (AID 1159580);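 further: tested at 20 µM; growth read once vehicle control cultures reached saturation at 30 °C; 1 = growth at the plate median or of vehicle wells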
Conditions: growth OD

Measured: normalized growth

CC(NC(C)(C)C)C(=O)c1cccc(Cl)c1 (stereo unspecified)
inactive: S. cerevisiae deletion strains, locus YJR075W, strain HOC1, stronger effect = lower value 1.02 | S. cerevisiae deletion strains, locus YKL009W, strain mrt4, stronger effect = lower value 0.977 | S. cerevisiae deletion strains, locus YKL068W, stronger effect = lower value 1.02 | S. cerevisiae deletion strains, locus YKL085W, strain MDH1 (second series), stronger effect = lower value 1.02 | S. cerevisiae deletion strains, locus YKL085W, strain MDH1, stronger effect = lower value 1.02 | S. cerevisiae deletion strains, locus YKL160W, strain elf1, stronger effect = lower value 0.996 | S. cerevisiae deletion strains, locus YKL190W, strain CNB1, stronger effect = lower value 1.01 | S. cerevisiae deletion strains, locus YKR001C, strain vps1, stronger effect = lower value 1.02 | S. cerevisiae deletion strains, locus YKR026C, strain gcn3, stronger effect = lower value 0.995 | S. cerevisiae deletion strains, locus YKR091W, strain srl3, stronger effect = lower value 0.998 | S. cerevisiae deletion strains, locus YLL001W, strain dnm1, stronger effect = lower value 0.993 | S. cerevisiae deletion strains, locus YLL026W, stronger effect = lower value 1 | S. cerevisiae deletion strains, locus YLL041C, strain sdh2, stronger effect = lower value 1 | S. cerevisiae deletion strains, locus YLR027C, strain aat2, stronger effect = lower value 1 | S. cerevisiae deletion strains, locus YLR039C, strain RIC1, stronger effect = lower value 1.03 | S. cerevisiae deletion strains, locus YLR058C, strain SHM2, stronger effect = lower value 1.01 | S. cerevisiae deletion strains, locus YLR102C, strain apc9, stronger effect = lower value 1.03 | S. cerevisiae deletion strains, locus YLR113W, strain HOG1, stronger effect = lower value 0.986 | S. cerevisiae deletion strains, locus YLR221C, strain rsa3, stronger effect = lower value 1.01 | S. cerevisiae deletion strains, locus YLR258W, strain gsy2, stronger effect = lower value 0.996 | S. cerevisiae deletion strains, locus YLR262C, strain YPT6 (second series), stronger effect = lower value 0.977 | S. cerevisiae deletion strains, locus YLR262C, strain YPT6, stronger effect = lower value 1.05 | S. cerevisiae deletion strains, locus YLR268W, strain sec22, stronger effect = lower value 1.03 | S. cerevisiae deletion strains, locus YLR320W, strain mms22, stronger effect = lower value 0.985 | S. cerevisiae deletion strains, locus YLR330W, strain CHS5, stronger effect = lower value 1.01 | S. cerevisiae deletion strains, locus YLR342W, strain FKS1 (second series), stronger effect = lower value 0.98 | S. cerevisiae deletion strains, locus YLR342W, strain FKS1, stronger effect = lower value 0.997 | S. cerevisiae deletion strains, locus YLR357W, strain rsc2, stronger effect = lower value 0.983 | S. cerevisiae deletion strains, locus YLR370C, strain arc18, stronger effect = lower value 1 | S. cerevisiae deletion strains, locus YLR371W, strain rom2, stronger effect = lower value 1.04 | S. cerevisiae deletion strains, locus YLR384C, strain iki3, stronger effect = lower value 0.993 | S. cerevisiae deletion strains, locus YLR418C, strain cdc73, stronger effect = lower value 1.03 | S. cerevisiae deletion strains, locus YML016C, strain PPZ1, stronger effect = lower value 1.01 | S. cerevisiae deletion strains, locus YML032C, strain rad52, stronger effect = lower value 1.03 | S. cerevisiae deletion strains, locus YML120C, strain ndi1, stronger effect = lower value 1.01 | S. cerevisiae deletion strains, locus YML124C, strain tub3, stronger effect = lower value 1.04 | S. cerevisiae deletion strains, locus YMR058W, strain fet3, stronger effect = lower value 0.997 | S. cerevisiae deletion strains, locus YMR078C, strain ctf18, stronger effect = lower value 1.04 | S. cerevisiae deletion strains, locus YMR125W, strain sto1, stronger effect = lower value 0.999 | S. cerevisiae deletion strains, locus YMR129W, stronger effect = lower value 1 | S. cerevisiae deletion strains, locus YMR205C, strain PFK2, stronger effect = lower value 0.982 | S. cerevisiae deletion strains, locus YMR223W, strain ubp8, stronger effect = lower value 1.01 | S. cerevisiae deletion strains, locus YMR231W, strain pep5, stronger effect = lower value 0.997 | S. cerevisiae deletion strains, locus YMR263W, strain SAP30, stronger effect = lower value 1.01 | S. cerevisiae deletion strains, locus YMR307W, strain GAS1, stronger effect = lower value 1 | S. cerevisiae deletion strains, locus YNL067W, strain RPL9B, stronger effect = lower value 1.01 | S. cerevisiae deletion strains, locus YNL071W, strain lat1, stronger effect = lower value 1.01 | S. cerevisiae deletion strains, locus YNL128W, strain TEP1, stronger effect = lower value 1.02 and 0.978 | S. cerevisiae deletion strains, locus YNL153C, strain GIM3, stronger effect = lower value 1.01 | S. cerevisiae deletion strains, locus YNL175C, strain NOP13, stronger effect = lower value 0.99 | S. cerevisiae deletion strains, locus YNL183C, strain NPR1, stronger effect = lower value 0.965 | S. cerevisiae deletion strains, locus YNL197C, strain WHI3, stronger effect = lower value 1.02 | S. cerevisiae deletion strains, locus YNL209W, strain ssb2, stronger effect = lower value 1.01 | S. cerevisiae deletion strains, locus YNL224C, strain SQS1, stronger effect = lower value 0.999 | S. cerevisiae deletion strains, locus YNL233W, strain BNI4, stronger effect = lower value 0.999 | S. cerevisiae deletion strains, locus YNL248C, strain rpa49, stronger effect = lower value 0.992 | S. cerevisiae deletion strains, locus YNL250W, strain rad50, stronger effect = lower value 1.04 | S. cerevisiae deletion strains, locus YNL271C, strain bni1, stronger effect = lower value 1.03 | S. cerevisiae deletion strains, locus YNL298W, strain CLA4, stronger effect = lower value 1 | S. cerevisiae deletion strains, locus YNL307C, strain MCK1, stronger effect = lower value 1.03 | S. cerevisiae deletion strains, locus YNL322C, strain KRE1 (second series), stronger effect = lower value 0.995 | S. cerevisiae deletion strains, locus YNL322C, strain KRE1, stronger effect = lower value 1.01 | S. cerevisiae deletion strains, locus YNR049C, strain mso1, stronger effect = lower value 1.01 | S. cerevisiae deletion strains, locus YNR052C, strain pop2, stronger effect = lower value 1.01 | S. cerevisiae deletion strains, locus YOL006C, strain TOP1, stronger effect = lower value 1.05 | S. cerevisiae deletion strains, locus YOL012C, strain htz1 1.05 | S. cerevisiae deletion strains, locus YOL147C, strain pex11, stronger effect = lower value 1.04 | S. cerevisiae deletion strains, locus YOR001W, strain rrp6, stronger effect = lower value 1 | S. cerevisiae deletion strains, locus YOR061W, strain CKA2, stronger effect = lower value 1.02 | S. cerevisiae deletion strains, locus YOR069W, strain VPS5, stronger effect = lower value 1.01 | S. cerevisiae deletion strains, locus YOR070C, strain gyp1, stronger effect = lower value 1 | S. cerevisiae deletion strains, locus YOR080W, strain dia2, stronger effect = lower value 0.996 | S. cerevisiae deletion strains, locus YOR083W, strain WHI5 (second series), stronger effect = lower value 1.01 | S. cerevisiae deletion strains, locus YOR083W, strain WHI5, stronger effect = lower value 0.996 | S. cerevisiae deletion strains, locus YOR106W, strain vam3, stronger effect = lower value 0.989 | S. cerevisiae deletion strains, locus YOR136W, strain idh2, stronger effect = lower value 1.03 | S. cerevisiae deletion strains, locus YOR144C, strain elg1, stronger effect = lower value 1.03 | S. cerevisiae deletion strains, locus YOR184W, strain ser1, stronger effect = lower value 1.06 | S. cerevisiae deletion strains, locus YOR231W, strain MKK1, stronger effect = lower value 1 | S. cerevisiae deletion strains, locus YOR265W, strain rbl2, stronger effect = lower value 0.994 | S. cerevisiae deletion strains, locus YOR270C, strain vph1, stronger effect = lower value 0.995 | S. cerevisiae deletion strains, locus YOR290C, strain snf2, stronger effect = lower value 1.02 | S. cerevisiae deletion strains, locus YOR316C, strain cot1, stronger effect = lower value 1.03 | S. cerevisiae deletion strains, locus YPL051W, strain arl3, stronger effect = lower value 1 | S. cerevisiae deletion strains, locus YPL055C, strain LGE1, stronger effect = lower value 1.02 and 0.98 | S. cerevisiae deletion strains, locus YPL078C, strain atp4, stronger effect = lower value 0.998 | S. cerevisiae deletion strains, locus YPL106C, strain sse1, stronger effect = lower value 0.976 | S. cerevisiae deletion strains, locus YPL240C, strain hsp82, stronger effect = lower value 1 | S. cerevisiae deletion strains, locus YPL241C, strain CIN2, stronger effect = lower value 1.01 and 0.988 | S. cerevisiae deletion strains, locus YPL256C, strain CLN2, stronger effect = lower value 1.03 | S. cerevisiae deletion strains, locus YPR119W, strain clb2, stronger effect = lower value 1.04 | S. cerevisiae deletion strains, locus YPR141C, strain kar3, stronger effect = lower value 1.02 | S. cerevisiae deletion strains, locus YPR163C, strain tif3, stronger effect = lower value 1.04 | S. cerevisiae deletion strains, locus YPR167C, strain met16, stronger effect = lower value 1.03 | S. cerevisiae deletion strains, strain wtn01, stronger effect = lower value 1.03 | S. cerevisiae strains, strain wild type, stronger effect = lower value 1
